Measurements as given in PubChem BioAssay.
Values without a mark were called inactive. Active and inactive are the calls of the source. Rule as the data show it: active = inhibition above about 30%; inactive = the rest.

Assay: growth suppression of yeast trafficking mutant, preliminary HTS, modulators of trafficking downstream of Golgi apparatus project, 1536-format plate, OD 615 nm (AID 637)
Settings: yeast transport mutant growth, absorbance 615 nm, 18 h; hits give high values
Compound `CC(=O)Nc1ccc(S(=O)(=O)N(C2=NCC(C)S2)c2ccccc2)cc1` (stereo not given) has an inhibition of -4.35%.
With `CCOc1nc(-c2ccccc2)ccc1-c1noc(-c2ccc(OC)c(OC)c2)n1` the inhibition was -4.43%.
`Clc1ccc2c(c1)[C@H]1OCC[C@H]1[C@@H](c1ccco1)N2` gave an inhibition of -5.83%.
Work on `O=C(CSc1ccc(-c2ccccc2)nn1)N1CCOCC1` yielded an inhibition of -4.73%.
`COc1cc(CO)cc(-c2cc(CO)cc(OC)c2OC)c1OC` showed an inhibition of -6.91%.
For `NCCCCCc1nnc(SC/C=C/c2ccccc2)o1`, the inhibition was 18.2%.
Work on `O=c1c2[nH]c3ccc(Cl)cc3c2ncn1Cc1ccccn1` yielded an inhibition of -3.27%.
With `CN(c1ccccc1C(=O)NCC1CCCO1)S(C)(=O)=O` (stereo not given) the inhibition was 2.36%.
Work on `COc1ccc(N2C(=O)c3cccc4cccc(c34)C2=O)nn1` yielded an inhibition of 5.09%.
`CS(=O)(=O)NCC(c1cccnc1)N1CCN(c2ccc(F)cc2)CC1` (stereo not given) gave an inhibition of -3.45%.
With `CNC(=O)Oc1ccc2c(c1)[C@]1(C)CCN(C)[C@@H]1N2C` the inhibition was 2%.
For `NC(N)=Nc1nc(CSCC/C(N)=N/S(N)(=O)=O)cs1`, the inhibition was 5.33%.
With `CC(OC(=O)c1ccco1)C(=O)NCc1cccs1` (stereo not given) the inhibition was -4.55%.
Compound `COc1ccc(OC)c(NC(=O)CS(=O)(=O)c2ccccc2)c1` has an inhibition of 0.91%.
`Cc1cccc(C)c1-n1nnnc1SCSc1nnnn1-c1c(C)cccc1C` showed an inhibition of -0.73%.
`Nc1nc2ccc(OC(F)(F)F)cc2s1` gave an inhibition of 0.33%.
`COc1ccccc1CC(=O)NCC1CCCO1` (stereo not given) showed an inhibition of -4.55%.
Work on `Cc1nc(N)[nH]c(=O)c1CCC(=O)OCC(C)C` yielded an inhibition of -0.66%.
With `CN1[C@@H]2CC(OC(=O)[C@H](CO)c3ccccc3)C[C@H]1[C@@H]1O[C@@H]12` (stereo not given in full) the inhibition was -2.83%.
With `Cn1c(=O)c2[nH]cnc2n(C)c1=O` the inhibition was -2.83%.
For `Cc1c(NC(=O)C(C)Oc2ncnc3ccccc23)c(=O)n(-c2ccccc2)n1C` (stereo not given), the inhibition was -3.28%.
`O=C(Cn1c(-c2cncs2)nc2ccccc21)NC1CCCC1` gave an inhibition of 5.09%.
In the case of `COC(=O)Nc1sccc1C(=O)Nc1sccc1C(=O)OC`, the inhibition is reported as -2.36%.
For `O=C1C2CC=C(Cl)CC2C(=O)N1CNc1ccccn1` (stereo not given), the inhibition was 5.65%.
For `CCOCCCNC(=O)C1CC(=O)N(C2CCCC2)C1` (stereo not given), the inhibition was 1.15%.
For `Cc1ccccc1Nc1nc(N)nc(CSCc2c(C)noc2C)n1`, the inhibition was 3.09%.
With `O=C1OCCC1Sc1ncnc2sccc12` (stereo not given) the inhibition was -2.18%.
For `CC(C)N(C(=O)N1CCC(c2nc(-c3ccncc3)no2)CC1)C(C)C`, the inhibition was -5.64%.
For `COc1cccc2sc(NC(=O)c3ccc(S(=O)(=O)N4CCOCC4)cc3)nc12`, the inhibition was -8.18%.
`Cc1ccc(S(=O)(=O)N2CCN(C(=O)N3CCOCC3)C2C)cc1` (stereo not given) showed an inhibition of -2.18%.
Compound `Cc1cc(C)n(CC(=O)O)n1` has an inhibition of -1.45%.
Work on `O=C(O)C1CCCN1C(=O)c1cccs1` (stereo not given) yielded an inhibition of -2.58%.
For `O=C(NCCCN1CCN(c2cccc(Cl)c2)CC1)c1ccc(N2CCCC2=O)cc1`, the inhibition was 4.91%.
Work on `Cc1nccn1CCCN1C(=O)OC2(CCCCC2)C1(C)O` (stereo not given) yielded an inhibition of -1.29%.
For `CN1CC=C2C(C#N)=C(N)C(C#N)(C#N)C(c3cccc(Cl)c3Cl)C2C1` (stereo not given), the inhibition was 2.13%.
For `CC(=O)OCC(=O)[C@@]12OC(C)(C)O[C@@H]1C[C@H]1[C@@H]3C[C@H](F)C4=CC(=O)C=C[C@]4(C)[C@@]3(F)[C@@H](O)C[C@@]12C`, the inhibition was -1.83%.
In the case of `CCOc1nc(OCC)nc(N2CCC(C)CC2)n1`, the inhibition is reported as 31.4% (active).
In the case of `CCOc1ccc(-c2nc(C#N)c(NCc3ccc4c(c3)OCO4)o2)cc1`, the inhibition is reported as -0.5%.
Compound `Cc1cccc(N2CCN(C(=O)C3CCCN(S(=O)(=O)c4cnc[nH]4)C3)CC2C)c1` (stereo not given) has an inhibition of -0.98%.
`CC(=O)c1ccccc1OCCn1nnc(-c2ccc(C)cc2)n1` showed an inhibition of 2.1%.
